According to publication PMC12820563, “FoxP3 forms a head-to-head dimer in vivo and stabilizes its multimerization on adjacent microsatellites”:
In all, about 16,000 sequences were measured (“rpm ratio (pull-down/input)”: median about 0.94, highest 2% from about 1.7 on). The entries come from a sample that favours the highest values as a whole.

What follows are sequences tested against T1, MBP-FoxP1dN (Mus musculus, UniProt P58462 326-579) (assay: PD-seq (MBP pull-down with sequencing); 20 mM Tris-HCl pH 7.5, 100 mM NaCl, 1.5 mM MgCl2, 0.4 uM protein, 0.1 uM dsDNA library, 30 min, room temperature, amylose pull-down; high values mean tight binding). Conditions: protein: recombinant; tags: His6-MBP; chain copies: 2; dsDNA, one strand shown.
T1 sequence: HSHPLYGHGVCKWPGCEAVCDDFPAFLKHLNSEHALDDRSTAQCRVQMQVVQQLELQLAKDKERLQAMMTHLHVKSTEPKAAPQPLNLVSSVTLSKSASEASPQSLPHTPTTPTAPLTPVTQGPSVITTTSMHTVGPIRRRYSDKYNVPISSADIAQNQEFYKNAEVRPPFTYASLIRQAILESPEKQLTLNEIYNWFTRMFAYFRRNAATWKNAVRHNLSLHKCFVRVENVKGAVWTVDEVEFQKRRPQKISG
Method in brief: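 A degenerate double-stranded DNA library, filled in with Klenow, was added at 0.1 µM to 0.4 µM His6-MBP-tagged mouse FoxP3 or FoxP1 fragment lacking the N-terminus, expressed in E. coli. Incubation lasted 30 min at room temperature in Tris pH 7.5 buffer with NaCl and MgCl2, after which complexes were collected on amylose resin, washed three times, digested with proteinase K to free the DNA, barcoded by PCR and sequenced by Illumina. Binding is the pooled-replicate reads-per-million enrichment of pull-down over input.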

In order of rising binding signal:
1. GATGATTGTTCTCCCAGCTGATGAATTACCGGGCTCGAGTAAACAAATTTTCCTAATCTTTCTGTTCAAGCGCCATCTAC  0.841 RPM ratio (pull-down/input)
2. GATGATTGTTCTCCCAGCTGATGAATTCCAAGCGTCGAGTAAACAAATTTTCCTAATCTTTCTGTTCAAGCGCCATCTAC  0.867 RPM ratio (pull-down/input)
3. GATGATTGTTCTCCCAGCTGATGAATTTCTGCAGTCGAGTAAACAAATTTTCCTAATCTTTCTGTTCAAGCGCCATCTAC  0.883 RPM ratio (pull-down/input)
4. GATGATTGTTCTCCCAGCTGATGAATTCCGTGTTTCGAGTAAACAAATTTTCCTAATCTTTCTGTTCAAGCGCCATCTAC  0.891 RPM ratio (pull-down/input)
5. GATGATTGTTCTCCCAGCTGATGAATTAGTTCGTTCGAGTAAACAAATTTTCCTAATCTTTCTGTTCAAGCGCCATCTAC  0.937 RPM ratio (pull-down/input)
6. GATGATTGTTCTCCCAGCTGATGAATTAGAAAGTTCGAGTAAACAAATTTTCCTAATCTTTCTGTTCAAGCGCCATCTAC  0.938 RPM ratio (pull-down/input)
7. GATGATTGTTCTCCCAGCTGATGAATTGAGTGATTCGAGTAAACAAATTTTCCTAATCTTTCTGTTCAAGCGCCATCTAC  0.981 RPM ratio (pull-down/input)
8. GATGATTGTTCTCCCAGCTGATGAATTATGATTCTCGAGTAAACAAATTTTCCTAATCTTTCTGTTCAAGCGCCATCTAC  0.982 RPM ratio (pull-down/input)
9. GATGATTGTTCTCCCAGCTGATGAATTATTCTTATCGAGTAAACAAATTTTCCTAATCTTTCTGTTCAAGCGCCATCTAC  1.08 RPM ratio (pull-down/input)
10. GATGATTGTTCTCCCAGCTGATGAATTATTCCTATCGAGTAAACAAATTTTCCTAATCTTTCTGTTCAAGCGCCATCTAC  1.08 RPM ratio (pull-down/input)
11. GATGATTGTTCTCCCAGCTGATGAATTATTTCAATCGAGTAAACAAATTTTCCTAATCTTTCTGTTCAAGCGCCATCTAC  1.11 RPM ratio (pull-down/input)
12. GATGATTGTTCTCCCAGCTGATGAATTTATTCTATCGAGTAAACAAATTTTCCTAATCTTTCTGTTCAAGCGCCATCTAC  1.16 RPM ratio (pull-down/input)
13. GATGATTGTTCTCCCAGCTGATGAATTTTTGATATCGAGTAAACAAATTTTCCTAATCTTTCTGTTCAAGCGCCATCTAC  1.17 RPM ratio (pull-down/input)
14. GATGATTGTTCTCCCAGCTGATGAATTATTCTAATCGAGTAAACAAATTTTCCTAATCTTTCTGTTCAAGCGCCATCTAC  1.2 RPM ratio (pull-down/input)
15. GATGATTGTTCTCCCAGCTGATGAATTGATGATATCGAGTAAACAAATTTTCCTAATCTTTCTGTTCAAGCGCCATCTAC  1.21 RPM ratio (pull-down/input)
16. GATGATTGTTCTCCCAGCTGATGAATTGCACACATCGAGTAAACAAATTTTCCTAATCTTTCTGTTCAAGCGCCATCTAC  1.31 RPM ratio (pull-down/input)
17. GATGATTGTTCTCCCAGCTGATGAATTCTTATTATCGAGTAAACAAATTTTCCTAATCTTTCTGTTCAAGCGCCATCTAC  1.6 RPM ratio (pull-down/input)
18. GATGATTGTTCTCCCAGCTGATGAATTATTGTAATCGAGTAAACAAATTTTCCTAATCTTTCTGTTCAAGCGCCATCTAC  1.91 RPM ratio (pull-down/input)
19. GATGATTGTTCTCCCAGCTGATGAATTGTTGATATCGAGTAAACAAATTTTCCTAATCTTTCTGTTCAAGCGCCATCTAC  2.16 RPM ratio (pull-down/input)
20. GATGATTGTTCTCCCAGCTGATGAATTCTATTTATCGAGTAAACAAATTTTCCTAATCTTTCTGTTCAAGCGCCATCTAC  2.58 RPM ratio (pull-down/input)
21. GATGATTGTTCTCCCAGCTGATGAATTATTGTTATCGAGTAAACAAATTTTCCTAATCTTTCTGTTCAAGCGCCATCTAC  2.83 RPM ratio (pull-down/input)
